AC50 and outcome data for 38 compounds are collected here from PubChem BioAssay (EPA / NIEHS).

Values joined by “and” are separate entries in the source; they are usually repeats but may differ in a detail not shown here. Equal entries are not always repeated. The source holds several records for some structures; these can differ, active in one and inactive in another. Active and inactive are the calls of the source. The calls were made as follows: active = hit-call score of the fitted dose curve at least 0.9, where 1 is the maximum; inactive = score below 0.9.

As usually defined, the AC50 is the midpoint of the concentration-response curve, whichever way the signal moves.

The assay in a line: BSK_SAg_Proliferation: Cell Proliferation Assessment in the BioMAP Diversity Plus: SAg Assay (AID 2283095). The conditions noted are these: primary human HUVEC with PBMC. As for the experimental part: BSK_SAg is a cell-based, multiplexed-readout assay that uses umbilical vein endothelium and peripheral blood mononuclear cells, a human vascular primary cell co-culture, with measurements taken at 24 hours after chemical dosing in a 96-well plate.BSK_SAg_Proliferation is an assay component in the BSK_SAg assay. It measures protein content, a form of viability reporter, as detected with absorbance signals by Sulforhodamine staining technology. Data from the assay component BSK_SAg_Proliferation was analyzed into 1 assay endpoint. This assay endpoint, BSK_SAg_Proliferation, was analyzed with bidirectional fitting relative to DMSO as the negative control and baseline of activity. Using a type of viability reporter, measures of total protein for gain or loss-of-signal activity can be used to understand the viability at the cellular-level. Furthermore, this assay endpoint can be referred to as a secondary readout, because this assay has produced multiple assay endpoints where this one serves a viability function. To generalize the intended target to other relatable targets, this assay endpoint is annotated to the cell cycle intended target family, where the subfamily is proliferation.
The levels of cell surface (or secreted, indicated by the prefix "s") biomarker endpoints were measured by ELISA. Overt cytotoxicity to cells in confluent adherent cultures (all systems other than the BT system) was assessed by measuring total protein levels using sulforhodamine B (SRB) staining in parallel cultures at the time of biomarker measurements, indicated as SRB endpoints. For proliferation assays for adherent cell types, individual cell types are cultured at sub-confluence and relative cell numbers quantified by SRB staining at time points optimized for each system (48 h: 3C and CASM3C systems; 72 h: BT and HDF3CGF systems; 96 h: SAg system). SRB was performed by staining cells with 0.1% SRB after fixation with 10% TCA and reading wells at 560 nm.Viability and proliferation of PBMC (T cells) was quantified by Alamar Blue reduction for the SAg and BT systems. For PBMC viability (referred to as PBMC Cytotoxicity within the assay endpoint names), cells were plated (75,000/well in a 96-well plate) and then chemical samples added for 1 h before addition of activators, SEB and TSST-1 (20 ng/mL final concentration each). Cells were incubated for 90 h. Then, Alamar Blue (20 uL/well) (Invitrogen, Cat DAL1100) was added for 6 h, and the plates were read with a fluorescence microplate reader at 546/580 nm (excitation/emission). For PBMC proliferation, cells were plated and activated as above but incubated for only 16 h prior to addition of Alamar Blue. Plates were read after 6 h.
For `Oc1cc2ccccc2c2ccccc12`, the AC50 was 3.62 µM (active).
In the case of `c1ccc2c(c1)Cc1ccccc1-2`, the outcome was inactive.
As to `O=C(OCCOCCOC(=O)c1ccccc1)c1ccccc1`, the result was inactive.
For `C=C(C)C(=O)OCCC(F)(F)C(F)(F)C(F)(F)C(F)(F)C(F)(F)C(F)(F)F`, the outcome was inactive and the half-maximal activity concentration (AC50) was 11.2 µM (active).
As to `OC1CCCCC1`, the result was inactive.
Turning to `CCOC(=O)CC(O)(CC(=O)OCC)C(=O)OCC`, the result was inactive.
For the compound `CCCCCCCCCCCCc1ccccc1S(=O)(=O)O`, the result was inactive.
Same read-out and setting: under `COCC(C)OCC(C)O` (stereo not given) stands “inactive”; under `C#C[C@]1(O)CC[C@H]2[C@@H]3CCC4=CC(=O)CC[C@@H]4[C@H]3CC[C@@]21C`, “inactive”.
In the case of `NC(=O)N(O)[C@@H]1C=C[C@H](Oc2cccc(Oc3ccc(F)cc3)c2)C1`, the concentration at half-maximal activity (AC50) is 20 µM (active).
Consider `CCCOC(=O)c1ccc(O)cc1`, for which the outcome was inactive.
As for `Cc1oc(-c2ccccc2)nc1CCOc1ccc(C[C@H](Nc2ccccc2C(=O)c2ccccc2)C(=O)O)cc1`, the concentration at half-maximal activity (AC50) was 19.3 µM (active).
`CCCCCCCCC(=O)O`: the result was inactive.
For the compound `CCCCOCCO`, the result was inactive.
In the case of `CC(C)(C)c1cc(C(C)(C)C)c(O)c(C(C)(C)C)c1`, the result was inactive.
Same read-out and setting: under `Cc1cc(C)c(O)c(C)c1` stands “inactive”.
Regarding `CCCCCCCCCCCCCCCS(=O)(=O)Oc1ccccc1`, the AC50 was 6.39 µM (active).
Turning to `Oc1cccc(O)c1`, the result was inactive.
For the compound `CCCCCCCCOC(=O)CCCCCCCCC(=O)OCCCCCCCC`, the result was inactive.
Still for that read-out and setting: under `CCCCCCCC(=O)O` stands “inactive”.
In the case of `CC(=O)CC(C)(C)O`, the outcome was inactive.
On the same count and under the same terms, under `O=[N+]([O-])c1ccc(O)cc1` stands “inactive”.
`O=C(O)Cc1cc(I)c(Oc2cc(I)c(O)c(I)c2)c(I)c1`: the AC50 was 19.6 µM (active).
On to `CCCCC(CC)COC(=O)CCCCC(=O)OCc1ccccc1` (stereo not given), for which the result was inactive.
Regarding `ClC1=C(Cl)C(Cl)(Cl)C(Cl)=C1Cl`, the half-maximal activity concentration (AC50) was 5.78 µM (active).
In the case of `NCC(F)(F)C(F)(F)C(F)(F)C(F)(F)C(F)(F)C(F)(F)C(F)(F)F`, the AC50 is 43.6 µM (active) and the outcome was inactive.
Consider `CCC(C)(C)C1CCC(O)CC1` (stereo not given), for which the result was inactive.
For the compound `CCN(CC)CCNc1ccc(CNC=O)c2sc3ccc(OC)cc3c(=O)c12`, the AC50 is 7.57 µM (active).
For `OCCC(F)(F)C(F)(F)C(F)(F)C(F)(F)C(F)(F)C(F)(F)C(F)(F)C(F)(F)F`, the AC50 was 20 µM (active) and 14.1 µM (active) and 10.9 µM (active).
For the compound `CC[C@H](c1ccc(O)cc1)[C@@H](CC)c1ccc(O)cc1`, the concentration at half-maximal activity (AC50) is 19.2 µM (active).
For the compound `O=C(O)c1ccccc1C(c1ccc(O)cc1)c1ccc(O)cc1`, the outcome was inactive.
As to `CCCOc1sc(C(=O)N2CCC(c3cc(CN)ccc3F)CC2)c(C)c1Br`, the AC50 was 5.11 µM (active).
Consider `COCC(C)O` (stereo not given), for which the result was inactive.
`N#C[C@@H]1CC(F)(F)CN1C(=O)CNC1CC2CCC(C1)N2c1ncccn1` (stereo not given in full): the half-maximal activity concentration (AC50) is 9.88 µM (active).
`CC(=O)NC1(c2cccc(F)c2)CCN(CC[C@@]2(c3ccc(Cl)c(Cl)c3)CN(c3ccccc3)C(=O)CO2)CC1`: the outcome was inactive.
Turning to `NC(=O)N1C(=O)C(C(=O)c2cc(Cl)cs2)c2cc(F)c(Cl)cc21` (stereo not given), the concentration at half-maximal activity (AC50) was 12.4 µM (active).
`COc1ccc([N+](=O)[O-])cc1N`: the result was inactive.
Take `CCc1nn(C2CCCCC2)c2cc(C3(C#N)CCC(C(=O)O)CC3)ccc12` (stereo not given): the AC50 was 12.5 µM (active).
